Measured values as given in PubChem BioAssay AID1008 (NMMLSC, 2008).
Among all 190,000 compounds or so, about 240 (0.13%) were called active. Rule as the data show it: active = inhibition above about 40%. For the sample, actives were picked, then their nearest neighbours and some compounds at random.

The compounds below were run against Bcl-2-related protein A1 (Homo sapiens) (UniProt Q16548) (assay: inhibitors of Bim binding to Bfl-1, primary screen, biochemical, multiplexed, bead-based flow cytometry (AID 1008;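 also: 0% = wells without compound plus tracer and 100% = blocker peptide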)). Conditions: Bim-Bfl-1 binding inhibition, at 10 µM, active compounds read high.
Chain of Bcl-2-related protein A1 (Homo sapiens) (Q16548 whole entry, looked up): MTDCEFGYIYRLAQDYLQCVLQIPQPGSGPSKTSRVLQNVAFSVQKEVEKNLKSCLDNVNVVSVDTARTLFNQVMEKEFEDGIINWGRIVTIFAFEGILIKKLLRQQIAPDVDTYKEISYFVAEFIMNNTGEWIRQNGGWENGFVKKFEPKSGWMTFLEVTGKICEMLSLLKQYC
In the case of `N#Cc1ccc(Cn2cc(C(=O)c3ccco3)c3ccccc32)cc1`, the inhibition is reported as -4% (inactive).
With `CCOC(=O)C1(Cc2ccc(Cl)cc2)CCN(C(C)CCn2cccn2)CC1` (stereo not given) the inhibition was 0% (inactive).
In the case of `Cc1cccc(-n2c(O)c(/C=N/N3CCOCC3)c(=O)[nH]c2=S)c1`, the inhibition is reported as 41% (active).
With `C=CCn1c(O)c(/C=N/N2CCOCC2)c(=O)[nH]c1=S` the inhibition was 3% (inactive).
In the case of `O=c1[nH]c(=S)n(C2CC2)c(O)c1/C=N/N1CCOCC1`, the inhibition is reported as -14% (inactive).
